Sampled rows, rich in hits. Any-hit rate of the full collection: about 12%.
FMDV antiviral: High Throughput Screening for Foot and Mouth Disease Virus Antivirals; Potency, µM (highest dose often 57.9 µM), inactives show top-dose activity change, negative = inhibition, actives largely listed as inhibitors; 410,000 compounds, 1.2% hits; FMDV antiviral cell-based qHTS; AID 1159524, 2015; calls by dose curve; tested in HEK293T cells; further: read-out not given here; potency means the concentration at half of the fitted maximal effect; on the % scale 0 is the no-effect control and ±100 the full control effect; nearly all actives have a fitted effect of over 45% in size
Shiga toxin inh: A qHTS for Small Molecule Inhibitors of Shiga Toxin; Vero cells, Shiga toxin protein synthesis inhibition reporter; inhibition, % at 38.7 µM; 290,000 compounds, 9.2% hits; in the data active means inhibition mostly above about 28%, no sharp cut-off; inactive means mostly below about 43%; further: 0% is about no effect
CHX counter: Cycloheximide Counterscreen for Small Molecule Inhibitors of Shiga Toxin; cell reporter, cycloheximide protein synthesis inhibition counterscreen; max response, %; 300,000 compounds, 12% hits; in the data active means max response mostly above about 13%, no sharp cut-off; inactive means mostly below about 14%; further: read at 38.3 µM for the half of the compounds with a filed dose; 0% is about no effect
Sm TGR block: qHTS Assay for the Inhibitors of Schistosoma Mansoni Peroxiredoxins; Schistosoma mansoni thioredoxin glutathione reductase (TGR), Q962Y6; purified TGR, DTNB reduction, TNB absorbance 405 nm; Potency, µM (titrated, usually from 114 µM), for the others: top-dose activity change, negative = inhibition, actives largely listed as inhibitors; 360,000 compounds, 3% hits; AID 485364, 2010; active means well fitted inhibition curve with a large enough effect; inconclusive means small, poorly fitted or top-dose-only effect; inactive means no such curve, though single readings can be large or run the other way; further: potency means the concentration at half of the fitted maximal effect; on the % scale 0 is the no-effect control and ±100 the full control effect; nearly all actives have a fitted effect of over 60% in size
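Kinetic colorimetric format: TGR-catalysed, NADPH-driven DTNB reduction monitored via TNB absorbance. Enzyme dispensed at 20 nM; compound exposure 15 min at room temperature before reaction start.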
* marks the source's active call; other numbers are inactive results; ? = inconclusive; . = no result given; [ ] = remark or other dose.

SMILES	FMDV antiviral	Shiga toxin inh	CHX counter	Sm TGR block
Cc1ccccc1-c1nc(CS(=O)CC(=O)N2CCC3(CC2)OCCO3)c(C)o1 (stereo not given)	-1%	36	5	8.9µM*
Cc1cccc(OCCOCCSc2ncccn2)c1	30%	41	10*	3%
CCOc1ccc(NC(=O)c2ccc3c(c2)CCN3S(=O)(=O)c2ccc(Cl)cc2)cc1	0%	.	.	-1%
Cc1ccc(CSc2nc3ncccc3[nH]2)cc1	-9%	64*	20*	12%
Cc1ccc(NC(=O)CSc2nccn2Cc2ccco2)cc1	3%	90*	78*	-36%
Cc1cc(NC(=O)OC2CCCCC2)ccc1[N+](=O)[O-]	30%	123*	55*	6%
O=c1oc2ccccc2c(N2CCCCC2)c1CN1CCCCC1	-3%	2	-3	18µM*
COc1ccc(C(=O)N/N=C/c2ccc(OC(=O)c3ccccc3)cc2)cc1	22%	19	-1	0%
COC(=O)c1ccc(COc2ccc(C=O)cc2OC)o1	37%	4	11	8%
Clc1cccc(Cc2c(-c3ccco3)nc3ccc(Br)cn23)c1	25µM*	.	.	.
COc1ccccc1CN1CC(C(=O)NCc2c(F)ccc(C)c2F)CCC1=O (stereo not given)	32%	82*	47*	1%
Cc1ccccc1-c1nc(CS(=O)CC(=O)N2CCN(c3cc(Cl)ccc3C)CC2)c(C)o1 (stereo not given)	?	.	.	-26%
O=C(C1=C(O)C(=O)N(CCCN2CCOCC2)C1c1ccccn1)c1cccs1 (stereo not given)	.	43*	75*	0%
COCCN(C(=O)CCC(=O)Nc1cc(C)on1)C(C(=O)NC1CCCC1)c1ccccc1C (stereo not given)	24%	-2	-2	4%
C/C(CCc1ccccc1)=N\NC(=S)NCCc1ccccc1	12%	-5	-2	-1%
Cc1ccc2c(c1)C(c1ccc(F)cc1)N(C(=O)c1ccc(OC(C)C)cc1)CC(=O)N2 (stereo not given)	-13%	.	.	-1%
O=C(CSCc1ccccc1Cl)N1CCN(c2ccccn2)CC1	23%	119*	59*	-21%
NS(=O)(=O)c1ccc(-c2ccc(C=NC3CCS(=O)(=O)C3)o2)cc1 (stereo not given)	7%	-6	-1	71µM*
COc1ccc(S(=O)(=O)Nc2ccc3c(c2)sc(=O)n3C)cc1Cl	26%	.	.	0%
Cc1cccc(C)c1NC(=O)CSc1nc2ncccc2o1	0%	.	.	0%
N#C/C(=N\Nc1cccc2ccccc12)c1nnc2n1CCCCC2	9%	3	14*	-2%
CC(=O)N1c2ccc(S(=O)(=O)NCc3ccc(Cl)cc3)cc2CC1C (stereo not given)	-7%	.	.	0%
COc1cc(C2NC(=S)NC(O)(C(F)(F)F)C2C(=O)c2cccs2)cc(OC)c1O (stereo not given)	-6%	11*	40*	-5%
CC(CC(C)(C)C)CP(=O)(O)CC(C)CC(C)(C)C (stereo not given)	.	-20	-8	.
COc1ccc(Cl)cc1-c1nc(-c2ccc(Br)o2)no1	6%	-4	1	3%
SMILES	FMDV antiviral	Shiga toxin inh	CHX counter	Sm TGR block
Cc1oc(-c2ccc(C(=O)NCCC(C)C)cc2)nc1CS(=O)(=O)c1ccccc1	-3%	.	.	35µM*
COC(=O)C1=C(C)N(CCc2ccc(OC)c(OC)c2)C(=O)/C1=C\N(C)C	-23%	-8	-4	7.9µM*
COC(=O)c1ccc(C(=O)N=c2sccn2C)cc1	0%	79*	40*	-5%
CC1(C)CC(NC(=S)Nc2ccc([N+](=O)[O-])cc2)CC(C)(C)N1	-13%	-14	-3	50µM*
O=C(Cn1cncn1)N1CCOc2ccc(CN3CCN(c4ccccc4)CC3)cc2C1	-5%	.	.	.
Cc1cc(C(F)(F)F)n(-c2nc(C(=O)NN)cs2)n1	-9%	19	10	16%
CC[C@H](C)[C@H](NC(=O)[C@H](CCC(=O)O)NC(=O)CNC(=O)[C@@H](NC(=O)[C@H](CCC(=O)O)NC(=O)[C@H](CCC(=O)O)NC(=O)[C@H](CC(C)C)NC(=O)CNC(=O)[C@@H]1CCCN1C(=O)[C@H](CCC(=O)O)NC(=O)[C@@H](N)[C@@H](C)O)C(C)C)C(=O)N[C@@H](CCC(=O)O)C(=O)N[C@@H](CCC(N)=O)C(=O)N[C@@H](CCCCN)C(=O)N[C@@H](CCC(N)=O)C(=O)N[C@@H](CC(C)C)C(=O)N[C@@H](CCC(N)=O)C(=O)O	.	19	-4	.
CCOc1cc(/C=C2\CCCC(C(=O)C(F)(F)F)=C2O)ccc1O	26%	12	-3	?
CCCCOC(=O)c1ccc(NC(=O)CC2NCCNC2=O)cc1 (stereo not given)	17%	.	.	-1%
COc1ccc(/C(C)=N/N2C(=O)c3ccccc3NC2c2ccc(O)c(OC)c2)cc1 (stereo not given)	-28%	33*	14*	-9%
Cc1ccc(OCCCC(=O)Nc2nccs2)cc1	13%	42*	23*	4%
O=C(O)c1cccc([N+](=O)[O-])c1C(=O)Nc1nc2ccccc2s1	3%	34	6	8%
Cc1ccc(OCCSc2ncccn2)c(C)c1	7%	96*	49*	5%
CC(NC(=O)c1c2c(nc3ccccc13)C(=O)N(C1CCCCC1)C2)c1ccccc1 (stereo not given)	-20%	.	.	0%
O=C(Nc1ccc(C(F)(F)F)cc1Cl)c1ccc(Cn2cc(Br)cn2)o1	.	22	1	45µM*
Cc1cc(C=C2C(=O)c3ccccc3C2=O)c(C)n1C	-11%	63*	65*	-18%
COc1ccc(C(=O)NC(=S)Nc2ccc3[nH]c(=O)[nH]c3c2)c(OC)c1	13%	35	21*	1%
CCS(=O)(=O)c1ncc(Cl)c(C(=O)Nc2ccccc2)n1	?	.	.	7.9µM*
Cc1ccc2cccc(NC(=O)c3ccc(-c4cccc(Cl)c4Cl)o3)c2n1	-11%	.	.	0%
Cc1ccc2nc(Cl)c(-c3ccccc3)cc2c1	29%	.	.	.
CCOc1ccc(Nc2c(S(=O)(=O)c3ccc(C)cc3)cnc3cc(OC)c(OC)cc23)cc1	-11%	.	.	0%
Cc1ccc(N2C(=O)c3ccccc3C2=O)cc1C	14%	26	13	2%
COc1ccc(NC(=O)c2ccc3nc(CCc4ccccc4)oc3c2)cc1	24%	.	.	2%
Cc1cc(C)cc(OCc2cc(=O)n3cc(C)sc3n2)c1	-3%	.	.	4%
Cc1ccc(OC(=O)N2CCOCC2)cc1	8%	48*	30*	14%
SMILES	FMDV antiviral	Shiga toxin inh	CHX counter	Sm TGR block
CN(C)c1ccc(/C=C2\C(=O)NC(=O)N(CCc3ccc(F)cc3)C2=O)cc1	-3%	-4	-1	4µM*
Cc1ccc(-c2nn3c(=O)cc(CN4CCN(C(=O)/C=C/c5ccccc5)CC4)nc3s2)cc1	-21%	.	.	2%
COC(=O)c1c(NC(=O)C2COc3ccccc3O2)sc2c1CCN(C(C)=O)C2 (stereo not given)	35µM*	-12	6	5%
CCc1ccc2c(c1)-c1ccccc1S(=O)(=O)N2CC(=O)N1CCCCC1	88%	.	.	2%
S=C(NCCN1CCCCC1)Nc1ccccc1	14%	-13	0	.
O=C(c1ccco1)N1CCN(Cc2ccccc2F)CC1	11%	1	9	99%
CC(=O)[C@]1(O)CCC2C3CCC4=CC(=O)CC[C@@]4(C)C3CC[C@]21C (stereo not given in full)	-13%	.	.	.
